# Experimental data from PubChem BioAssay (Tox21).
# Inconclusive results are not listed. A call without a number means that no potency is given here. Unmarked numbers belong to inactive results. Active and inactive are the calls of the source. Calls come from the whole dose curve.
# Molecular target: Progesterone receptor (Homo sapiens) (UniProt P06401)
# Test: qHTS assay to identify small molecule agonists of the progesterone receptor (PR) signaling pathway (AID 1346784); note: nearly all actives have a fitted effect of over 30% in size
# Settings: PR-UAS-bla HEK293T, beta-lactamase FRET ratio, 16 h; series mostly up to 92.4 µM
# Description: U.S. Tox21 Program National Center for Advancing Translational Sciences [NCATS] NIH Chemical Genomics Center [NCGC] U.S. Environmental Protection Agency [EPA] National Institutes of Environmental Health Sciences [NIEHS] National Toxicology Program [NTP] U.S. Food and Drug Administration [FDA] […] Endocrine disrupting chemicals (EDCs) and their interactions with steroid hormone receptors like PR causes disruption of normal endocrine function. To identify the compounds that activate PR signaling, a PR-UAS-bla GripTite cell line i.e. PR-UAS-bla HEK 293T (Invitrogen, Carlsbad, CA, USA) containing a beta-lactamase reporter gene under the control of an Upstream Activator Sequence (UAS) was used to screen Tox21 10K compound library.
# Tox21 Assay Protocol Summary: PR-UAS-bla HEK 293T cells were dispensed at 3,000 cells/5 uL of assay medium containing 2% charcoal stripped FBS per well into black wall/clear-bottom 1536-well plates using a Multidrop Combi (ThermoFisher Scientific, Waltham, MA) dispenser. After the assay plates were incubated at a 37C and 5% CO2 for 6hr, 23 nL of compounds dissolved in DMSO, positive controls or DMSO only was transferred to the assay plate by a Pintool station (Kalypsys, San Diego, CA). The plates were incubated at 37C and 5% CO2 for 16hr. Then 1 uL of LiveBLAzer B/G FRET substrate was added using a BioRAPTR FRD (Flying Reagent Dispenser, Aurora Discovery, San Diego, CA). After the plates were incubated at room temperature for 2 hours, fluorescence intensity was measured by an Envision plate reader (PerkinElmer, Shelton, CT).
# Progesterone receptor (Homo sapiens), sequence (P06401 whole entry, looked up): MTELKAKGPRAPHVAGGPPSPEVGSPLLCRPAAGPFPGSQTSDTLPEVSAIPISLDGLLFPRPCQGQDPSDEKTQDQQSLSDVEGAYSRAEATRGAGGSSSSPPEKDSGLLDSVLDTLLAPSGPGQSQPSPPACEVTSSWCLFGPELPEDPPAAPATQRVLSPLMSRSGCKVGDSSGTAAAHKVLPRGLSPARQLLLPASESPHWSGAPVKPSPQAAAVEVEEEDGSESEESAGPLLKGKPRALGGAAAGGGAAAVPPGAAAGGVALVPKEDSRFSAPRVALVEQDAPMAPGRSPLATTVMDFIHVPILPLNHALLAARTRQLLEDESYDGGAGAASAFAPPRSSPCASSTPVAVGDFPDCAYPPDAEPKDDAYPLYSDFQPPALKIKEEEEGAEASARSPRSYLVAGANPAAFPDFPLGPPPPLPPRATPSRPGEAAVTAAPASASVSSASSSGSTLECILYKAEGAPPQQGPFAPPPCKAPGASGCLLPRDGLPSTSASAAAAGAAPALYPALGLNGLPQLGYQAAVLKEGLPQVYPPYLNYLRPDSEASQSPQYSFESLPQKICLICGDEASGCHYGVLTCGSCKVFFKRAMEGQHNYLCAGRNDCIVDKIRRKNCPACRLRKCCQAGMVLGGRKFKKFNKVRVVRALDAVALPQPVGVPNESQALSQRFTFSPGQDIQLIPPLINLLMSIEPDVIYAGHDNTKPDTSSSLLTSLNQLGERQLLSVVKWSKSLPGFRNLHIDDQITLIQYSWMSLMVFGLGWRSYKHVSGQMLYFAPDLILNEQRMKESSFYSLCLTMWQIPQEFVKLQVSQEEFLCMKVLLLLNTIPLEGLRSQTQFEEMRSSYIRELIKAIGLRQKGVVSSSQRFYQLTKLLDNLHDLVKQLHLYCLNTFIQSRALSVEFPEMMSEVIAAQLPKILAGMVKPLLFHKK
Structure (SMILES),Potency,activation
CC(O)CCCCn1c(=O)c2c(ncn2C)n(C)c1=O (stereo not given),inactive,–
BrCCOc1ccccc1,inactive,–
CCCCCCCCCCCCCCBr,inactive,–
Cc1cc2c(cc1CC(=O)c1sccc1S(=O)(=O)Nc1onc(C)c1Cl)OCO2,inactive,–
O=P(O)(O)C(O)(Cc1cccnc1)P(=O)(O)O,inactive,–
CCCCCCCCS(=O)(=O)O,inactive,–
CC(C)(C)C(=O)CCc1ccc(Cl)cc1,inactive,–
O=C(O)CCC(=O)Nc1ccc(S(=O)(=O)Nc2nccs2)cc1,inactive,–
CC(C)(C)c1ccc(C(=O)CCCCl)cc1,inactive,–
CC(CN1CC(=O)NC(=O)C1)N1CC(=O)NC(=O)C1 (stereo not given),inactive,–
NC(=O)CC[C@@H](N)C(=O)O,inactive,–
CCCCN(CCCC)CCCCCCN(CCCC)CCCC,inactive,–
Cc1ccc(NC(N)=O)cc1,inactive,–
C=C(C)C(=O)OCCCC,inactive,–
CN(C)CCC[C@@]1(c2ccc(F)cc2)OCc2cc(C#N)ccc21,inactive,–
COC(=O)N/N=C/c1c[n+]([O-])c2ccccc2[n+]1[O-],inactive,–
Cc1cc(C)c(N)c(Cl)c1,inactive,–
Cc1ccc(Br)cc1,inactive,–
CC(=O)c1ccc(O)c(C(N)=O)c1,inactive,–
CCNC(=O)C(C)OC(=O)Nc1ccccc1 (stereo not given),inactive,–

Structure (SMILES),Potency,activation
OCCC(F)(F)C(F)(F)C(F)(F)C(F)(F)C(F)(F)C(F)(F)F,inactive,–
N#CC1(N)CCCCC1,inactive,–
Nc1nc(Cl)cc(Cl)n1,inactive,–
Cc1ccccc1OCC(=O)O,inactive,–
CCOC(=O)c1ccc(N(C)C)cc1,inactive,–
CC(C)(C)OC(=O)c1ccccc1C(=O)O,inactive,–
NC[C@H]1O[C@H](O[C@H]2[C@H](O)[C@@H](O[C@H]3O[C@H](CO)[C@@H](O)[C@H](N)[C@H]3O)[C@H](N)C[C@@H]2N)[C@H](N)[C@@H](O)[C@@H]1O,–,-1.56% [at 19 µM]
CCCCCCCCOCCC#N,inactive,–
O=C(O)Cc1c(Cl)ccc(Cl)c1Cl,inactive,–
COc1cc(OC)cc(OC)c1,inactive,–
CC(=O)c1ccc2ccc3ccccc3c2c1,inactive,–
CCCc1ccc(O)c(OC)c1,inactive,–
CCC(C)(C)C,inactive,–
COC(=O)C(c1ccccc1Cl)N1CCc2sccc2C1 (stereo not given),inactive,–
CC(=O)SCC(CC(=O)c1ccc(C)cc1)C(=O)O (stereo not given),inactive,–
CN1C(CCl)Nc2cc(Cl)c(S(N)(=O)=O)cc2S1(=O)=O (stereo not given),inactive,–
C=CCn1cc[n+](C)c1,inactive,–
CC(C)C[P+](C)(CC(C)C)CC(C)C,inactive,–
CCCCCCCCCCCCCCCC/C=C/C1CC(=O)OC1=O (stereo not given),inactive,–
CC(=O)SC[C@@H](C)C(=O)N1CCC[C@H]1C(=O)N[C@@H](Cc1ccccc1)C(=O)O,inactive,–
